Experimental data reported in publication PMC7862700, “An all-to-all approach to the identification of sequence-specific readers for epigenetic DNA modifications on cytosine”.

Columns and labels:
Assay in all cases: DAPPL (digital affinity profiling via proximity ligation, sequencing); 10 mM Tris-HCl pH 7.5, 50 mM NaCl, 1 mM DTT, 4% glycerol, room temperature, 30 min; GST-TFs on glutathione beads, 16-mer random dsDNA library, 0.1% formaldehyde crosslink after washing; high values mean tight binding
[1] = molecular target: T1, FLI1 (Homo sapiens, UniProt Q01543 1-452); conditions: protein: recombinant; tags: N-terminal GST; dsDNA, one strand shown
T1 sequence: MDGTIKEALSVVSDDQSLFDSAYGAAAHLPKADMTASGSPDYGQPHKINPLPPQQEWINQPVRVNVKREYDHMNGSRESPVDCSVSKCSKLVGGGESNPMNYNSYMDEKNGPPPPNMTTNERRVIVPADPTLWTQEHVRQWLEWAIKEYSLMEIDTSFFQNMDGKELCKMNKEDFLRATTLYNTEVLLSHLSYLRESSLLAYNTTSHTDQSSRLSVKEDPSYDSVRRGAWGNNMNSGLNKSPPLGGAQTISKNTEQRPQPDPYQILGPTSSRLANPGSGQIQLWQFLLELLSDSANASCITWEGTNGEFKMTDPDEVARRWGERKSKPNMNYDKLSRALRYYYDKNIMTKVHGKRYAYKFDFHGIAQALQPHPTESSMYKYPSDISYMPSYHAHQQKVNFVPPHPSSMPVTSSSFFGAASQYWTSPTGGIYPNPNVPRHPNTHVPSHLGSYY
In short: (§1)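 Yeast served to express human transcription factors as GST fusions, which were then captured on glutathione beads and labelled with DNA barcodes. Pooled with a tag-only sample, they were incubated with 200 nmole of a 16-mer random double-stranded DNA library for 30 min at room temperature in Tris/NaCl/DTT/glycerol buffer, washed, crosslinked with 0.1% formaldehyde, ligated by proximity, amplified by PCR and sequenced. Dividing each hexamer's read frequency for a factor by its frequency for the tag-only sample gives the binding signal.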

[2] = molecular target: T2, ELK1 (Homo sapiens, UniProt P19419 1-428); conditions: protein: recombinant; tags: N-terminal GST; dsDNA, one strand shown
T2 sequence: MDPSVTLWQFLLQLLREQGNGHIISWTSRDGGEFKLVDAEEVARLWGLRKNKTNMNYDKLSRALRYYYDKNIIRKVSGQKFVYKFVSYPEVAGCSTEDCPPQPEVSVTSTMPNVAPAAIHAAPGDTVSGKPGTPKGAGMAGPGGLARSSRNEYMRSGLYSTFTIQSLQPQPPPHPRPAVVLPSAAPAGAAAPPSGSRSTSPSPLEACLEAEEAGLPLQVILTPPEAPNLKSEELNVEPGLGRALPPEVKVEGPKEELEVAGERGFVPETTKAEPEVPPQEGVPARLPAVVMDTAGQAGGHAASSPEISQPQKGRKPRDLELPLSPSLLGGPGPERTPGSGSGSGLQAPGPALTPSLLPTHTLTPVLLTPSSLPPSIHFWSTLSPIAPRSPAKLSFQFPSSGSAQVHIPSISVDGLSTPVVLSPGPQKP
In short: as §1

[3] = molecular target: T3, GABPA (Homo sapiens, UniProt Q06546 1-454); conditions: protein: recombinant; tags: N-terminal GST; dsDNA, one strand shown
T3 sequence: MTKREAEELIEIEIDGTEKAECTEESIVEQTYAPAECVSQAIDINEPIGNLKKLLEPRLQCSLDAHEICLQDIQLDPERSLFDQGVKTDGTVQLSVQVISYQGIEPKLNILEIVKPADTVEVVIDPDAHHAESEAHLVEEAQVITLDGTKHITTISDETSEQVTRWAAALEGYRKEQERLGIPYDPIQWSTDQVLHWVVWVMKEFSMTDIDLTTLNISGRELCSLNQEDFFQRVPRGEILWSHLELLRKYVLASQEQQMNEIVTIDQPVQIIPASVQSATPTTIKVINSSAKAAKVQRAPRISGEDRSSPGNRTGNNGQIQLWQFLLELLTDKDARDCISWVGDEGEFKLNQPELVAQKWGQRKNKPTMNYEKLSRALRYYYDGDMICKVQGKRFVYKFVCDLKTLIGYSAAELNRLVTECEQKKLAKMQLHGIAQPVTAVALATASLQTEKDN
In short: as §1

[4] = molecular target: T4, ERG (Homo sapiens, UniProt P11308 1-479); conditions: protein: recombinant; tags: N-terminal GST; dsDNA, one strand shown
T4 sequence: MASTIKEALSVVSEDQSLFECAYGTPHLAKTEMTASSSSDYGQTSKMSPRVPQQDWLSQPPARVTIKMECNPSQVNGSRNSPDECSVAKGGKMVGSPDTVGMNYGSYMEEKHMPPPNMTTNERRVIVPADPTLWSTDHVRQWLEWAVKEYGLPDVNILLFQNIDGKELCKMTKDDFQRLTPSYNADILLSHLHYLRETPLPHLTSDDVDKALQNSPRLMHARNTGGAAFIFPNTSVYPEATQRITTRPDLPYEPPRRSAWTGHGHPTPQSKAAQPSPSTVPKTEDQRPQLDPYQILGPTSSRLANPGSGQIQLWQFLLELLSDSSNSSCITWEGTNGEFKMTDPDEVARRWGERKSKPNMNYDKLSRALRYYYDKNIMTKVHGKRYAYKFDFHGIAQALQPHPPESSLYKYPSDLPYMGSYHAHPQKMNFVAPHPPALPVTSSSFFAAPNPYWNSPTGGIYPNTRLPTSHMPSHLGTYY
In short: as §1

[5] = molecular target: ELF1 (Homo sapiens, UniProt P32519 1-619); conditions: protein: recombinant; tags: N-terminal GST; dsDNA, one strand shown
Sequence of ELF1 (P32519 whole entry): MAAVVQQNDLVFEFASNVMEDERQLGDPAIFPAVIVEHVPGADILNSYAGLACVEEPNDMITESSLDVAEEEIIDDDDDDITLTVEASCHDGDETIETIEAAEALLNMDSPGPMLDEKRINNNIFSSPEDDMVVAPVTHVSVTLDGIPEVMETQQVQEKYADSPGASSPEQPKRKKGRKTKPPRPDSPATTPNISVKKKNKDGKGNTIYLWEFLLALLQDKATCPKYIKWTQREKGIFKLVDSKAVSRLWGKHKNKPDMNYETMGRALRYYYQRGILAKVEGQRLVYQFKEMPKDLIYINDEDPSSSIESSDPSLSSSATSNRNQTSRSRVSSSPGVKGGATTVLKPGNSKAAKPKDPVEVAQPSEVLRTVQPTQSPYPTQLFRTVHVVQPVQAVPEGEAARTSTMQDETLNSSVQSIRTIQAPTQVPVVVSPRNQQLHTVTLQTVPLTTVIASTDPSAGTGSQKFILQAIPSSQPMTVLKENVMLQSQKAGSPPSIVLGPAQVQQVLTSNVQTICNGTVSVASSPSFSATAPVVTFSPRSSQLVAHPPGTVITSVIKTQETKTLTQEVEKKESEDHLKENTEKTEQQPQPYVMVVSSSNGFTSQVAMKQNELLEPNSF
In short: as §1

[6] = molecular target: T5, EHF (Homo sapiens, UniProt Q9NZC4 1-300); conditions: protein: recombinant; tags: N-terminal GST; dsDNA, one strand shown
T5 sequence: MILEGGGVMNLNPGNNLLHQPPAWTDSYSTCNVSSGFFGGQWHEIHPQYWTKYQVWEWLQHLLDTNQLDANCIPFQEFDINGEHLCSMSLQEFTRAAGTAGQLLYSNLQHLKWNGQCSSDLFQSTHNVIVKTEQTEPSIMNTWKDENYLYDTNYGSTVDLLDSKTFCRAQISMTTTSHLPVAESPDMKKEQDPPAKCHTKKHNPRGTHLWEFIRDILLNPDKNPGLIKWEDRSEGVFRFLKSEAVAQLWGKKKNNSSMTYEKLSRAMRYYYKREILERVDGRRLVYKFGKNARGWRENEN
In short: as §1

[7] = molecular target: SPI1 (Homo sapiens, UniProt P17947 1-270); conditions: protein: recombinant; tags: N-terminal GST; dsDNA, one strand shown
In short: as §1

[8] = molecular target: SPIB (Homo sapiens, UniProt Q01892 1-262); conditions: protein: recombinant; tags: N-terminal GST; dsDNA, one strand shown
Sequence of SPIB (Q01892 whole entry): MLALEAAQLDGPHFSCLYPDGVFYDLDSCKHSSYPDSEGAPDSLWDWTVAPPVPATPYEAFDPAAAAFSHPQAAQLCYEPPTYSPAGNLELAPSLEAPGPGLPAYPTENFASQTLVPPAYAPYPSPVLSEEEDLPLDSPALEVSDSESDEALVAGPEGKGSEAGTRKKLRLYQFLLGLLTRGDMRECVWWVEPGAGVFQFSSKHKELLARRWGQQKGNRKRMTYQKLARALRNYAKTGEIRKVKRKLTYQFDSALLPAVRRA
In short: as §1

[9] = molecular target: T6, ELK3 (Homo sapiens, UniProt P41970 1-407); conditions: protein: recombinant; tags: N-terminal GST; dsDNA, one strand shown
T6 sequence: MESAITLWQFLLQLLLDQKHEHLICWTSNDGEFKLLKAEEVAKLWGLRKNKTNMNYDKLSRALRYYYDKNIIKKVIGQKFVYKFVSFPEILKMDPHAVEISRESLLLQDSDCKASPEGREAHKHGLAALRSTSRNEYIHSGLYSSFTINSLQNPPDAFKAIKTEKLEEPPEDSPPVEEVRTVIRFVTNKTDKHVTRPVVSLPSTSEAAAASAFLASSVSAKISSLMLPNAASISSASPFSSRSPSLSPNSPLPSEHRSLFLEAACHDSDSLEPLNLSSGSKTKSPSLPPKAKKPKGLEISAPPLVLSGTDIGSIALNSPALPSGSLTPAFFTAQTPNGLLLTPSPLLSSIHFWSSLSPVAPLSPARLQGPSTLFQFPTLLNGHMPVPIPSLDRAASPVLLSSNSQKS
In short: as §1

[10] = molecular target: T7, FEV (Homo sapiens, UniProt Q99581 1-238); conditions: protein: recombinant; tags: N-terminal GST; dsDNA, one strand shown
T7 sequence: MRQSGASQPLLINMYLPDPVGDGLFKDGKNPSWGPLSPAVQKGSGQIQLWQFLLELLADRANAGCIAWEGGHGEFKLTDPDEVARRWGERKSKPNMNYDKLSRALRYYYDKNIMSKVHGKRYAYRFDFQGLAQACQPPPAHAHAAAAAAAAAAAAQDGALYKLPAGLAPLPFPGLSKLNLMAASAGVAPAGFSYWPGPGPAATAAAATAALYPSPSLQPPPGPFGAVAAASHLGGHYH
In short: as §1

[11] = molecular target: ETV5 (Homo sapiens, UniProt P41161 1-510); conditions: protein: recombinant; tags: N-terminal GST; dsDNA, one strand shown
Sequence of ETV5 (P41161 whole entry): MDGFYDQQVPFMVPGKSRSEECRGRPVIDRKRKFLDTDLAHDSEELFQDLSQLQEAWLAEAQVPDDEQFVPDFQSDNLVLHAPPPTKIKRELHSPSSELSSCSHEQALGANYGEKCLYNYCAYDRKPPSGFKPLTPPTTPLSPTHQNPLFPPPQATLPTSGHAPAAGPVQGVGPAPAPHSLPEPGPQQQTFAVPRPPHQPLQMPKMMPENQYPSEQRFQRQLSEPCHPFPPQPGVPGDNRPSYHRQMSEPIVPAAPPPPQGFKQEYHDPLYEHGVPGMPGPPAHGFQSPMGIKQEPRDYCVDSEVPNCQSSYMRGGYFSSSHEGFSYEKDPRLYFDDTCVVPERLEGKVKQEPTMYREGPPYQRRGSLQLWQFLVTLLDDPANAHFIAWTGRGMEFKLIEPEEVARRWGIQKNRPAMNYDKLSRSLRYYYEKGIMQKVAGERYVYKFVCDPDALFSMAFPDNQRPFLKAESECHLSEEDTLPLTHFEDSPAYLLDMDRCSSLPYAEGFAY
In short: as §1

[12] = molecular target: HSF1 (Homo sapiens, UniProt Q00613 1-529); conditions: protein: recombinant; tags: N-terminal GST; chain copies: 3; dsDNA, one strand shown
Sequence of HSF1 (Q00613 whole entry): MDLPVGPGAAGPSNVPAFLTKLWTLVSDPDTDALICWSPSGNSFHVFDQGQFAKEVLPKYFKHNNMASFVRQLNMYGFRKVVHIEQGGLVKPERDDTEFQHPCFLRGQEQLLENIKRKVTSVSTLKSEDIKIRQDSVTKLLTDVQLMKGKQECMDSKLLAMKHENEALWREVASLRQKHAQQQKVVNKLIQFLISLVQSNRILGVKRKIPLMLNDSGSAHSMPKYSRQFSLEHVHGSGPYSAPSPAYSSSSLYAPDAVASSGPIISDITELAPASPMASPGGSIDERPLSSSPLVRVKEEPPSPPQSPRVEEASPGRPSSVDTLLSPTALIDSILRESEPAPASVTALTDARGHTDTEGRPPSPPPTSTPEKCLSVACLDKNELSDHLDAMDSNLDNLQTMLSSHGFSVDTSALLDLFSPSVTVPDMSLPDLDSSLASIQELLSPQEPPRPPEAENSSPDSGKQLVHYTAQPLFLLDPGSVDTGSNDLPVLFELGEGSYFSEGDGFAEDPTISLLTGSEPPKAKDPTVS
In short: as §1

[13] = molecular target: T8, SPIC (Homo sapiens, UniProt Q8N5J4 1-248); conditions: protein: recombinant; tags: N-terminal GST; dsDNA, one strand shown
T8 sequence: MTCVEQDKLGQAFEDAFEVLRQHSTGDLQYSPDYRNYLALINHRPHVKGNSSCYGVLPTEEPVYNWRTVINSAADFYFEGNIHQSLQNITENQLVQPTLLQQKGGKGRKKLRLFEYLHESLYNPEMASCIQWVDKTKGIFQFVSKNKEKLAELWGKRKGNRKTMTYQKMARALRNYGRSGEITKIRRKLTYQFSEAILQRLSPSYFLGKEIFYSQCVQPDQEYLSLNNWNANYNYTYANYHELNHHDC
In short: as §1

[14] = molecular target: ELF4 (Homo sapiens, UniProt Q99607 1-663); conditions: protein: recombinant; tags: N-terminal GST; dsDNA, one strand shown
Sequence of ELF4 (Q99607 whole entry): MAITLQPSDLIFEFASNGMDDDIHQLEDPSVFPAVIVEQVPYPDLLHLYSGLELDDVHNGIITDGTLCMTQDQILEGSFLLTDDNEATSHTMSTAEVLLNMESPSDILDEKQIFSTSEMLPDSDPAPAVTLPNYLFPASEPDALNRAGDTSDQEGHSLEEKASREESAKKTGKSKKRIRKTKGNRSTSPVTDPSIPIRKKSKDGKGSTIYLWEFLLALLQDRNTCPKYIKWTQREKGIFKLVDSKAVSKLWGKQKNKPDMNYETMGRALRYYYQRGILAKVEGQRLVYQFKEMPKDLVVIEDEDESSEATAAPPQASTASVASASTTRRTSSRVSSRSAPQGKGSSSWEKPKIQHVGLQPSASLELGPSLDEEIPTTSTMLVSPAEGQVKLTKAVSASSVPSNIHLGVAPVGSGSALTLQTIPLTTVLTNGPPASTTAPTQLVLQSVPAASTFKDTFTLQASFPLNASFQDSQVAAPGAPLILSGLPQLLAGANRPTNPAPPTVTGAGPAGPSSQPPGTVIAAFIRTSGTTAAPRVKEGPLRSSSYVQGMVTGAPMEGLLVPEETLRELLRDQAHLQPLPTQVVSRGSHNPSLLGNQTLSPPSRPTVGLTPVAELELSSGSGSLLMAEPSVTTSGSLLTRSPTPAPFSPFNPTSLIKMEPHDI
In short: as §1

[15] = molecular target: T9, ELK4 (Homo sapiens, UniProt P28324-2 1-405); conditions: protein: recombinant; tags: N-terminal GST; dsDNA, one strand shown
T9 sequence: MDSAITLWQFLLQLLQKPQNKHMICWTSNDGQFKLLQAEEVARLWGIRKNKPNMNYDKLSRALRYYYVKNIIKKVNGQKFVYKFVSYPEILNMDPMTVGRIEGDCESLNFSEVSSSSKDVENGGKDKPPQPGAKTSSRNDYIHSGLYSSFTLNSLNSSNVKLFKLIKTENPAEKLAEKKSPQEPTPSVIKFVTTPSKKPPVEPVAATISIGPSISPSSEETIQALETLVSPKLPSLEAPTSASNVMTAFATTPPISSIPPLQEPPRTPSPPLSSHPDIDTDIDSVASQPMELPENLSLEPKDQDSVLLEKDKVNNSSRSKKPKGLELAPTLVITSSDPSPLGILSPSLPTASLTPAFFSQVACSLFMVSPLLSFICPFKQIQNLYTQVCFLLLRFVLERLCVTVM
In short: as §1

[16] = molecular target: T10, ETV2 (Homo sapiens, UniProt O00321 1-342); conditions: protein: recombinant; tags: N-terminal GST; dsDNA, one strand shown
T10 sequence: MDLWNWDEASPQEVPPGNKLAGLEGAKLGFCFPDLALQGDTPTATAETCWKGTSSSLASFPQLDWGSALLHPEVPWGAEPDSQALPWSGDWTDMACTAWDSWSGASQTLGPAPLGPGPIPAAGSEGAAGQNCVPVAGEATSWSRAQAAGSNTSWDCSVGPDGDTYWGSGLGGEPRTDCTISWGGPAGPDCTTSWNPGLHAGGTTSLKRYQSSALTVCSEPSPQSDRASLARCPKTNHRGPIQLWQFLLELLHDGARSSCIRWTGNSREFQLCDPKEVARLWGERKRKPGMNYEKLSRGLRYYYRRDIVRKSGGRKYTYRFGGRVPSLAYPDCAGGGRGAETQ
In short: as §1

[17] = molecular target: T11, ELF3 (Homo sapiens, UniProt P78545 1-371); conditions: protein: recombinant; tags: N-terminal GST; dsDNA, one strand shown
T11 sequence: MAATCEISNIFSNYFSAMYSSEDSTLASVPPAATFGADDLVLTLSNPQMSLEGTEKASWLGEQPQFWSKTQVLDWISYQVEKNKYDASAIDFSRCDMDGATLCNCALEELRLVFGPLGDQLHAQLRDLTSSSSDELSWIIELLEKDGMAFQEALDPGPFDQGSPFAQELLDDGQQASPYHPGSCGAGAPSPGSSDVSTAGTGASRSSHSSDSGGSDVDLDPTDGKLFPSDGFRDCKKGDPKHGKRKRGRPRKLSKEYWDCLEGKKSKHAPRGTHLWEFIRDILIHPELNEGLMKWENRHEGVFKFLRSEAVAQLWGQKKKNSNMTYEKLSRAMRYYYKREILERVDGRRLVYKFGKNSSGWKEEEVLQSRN
In short: as §1

[18] = molecular target: CRX (Homo sapiens, UniProt O43186 1-299); conditions: protein: recombinant; tags: N-terminal GST; dsDNA, one strand shown
Sequence of CRX (O43186 whole entry): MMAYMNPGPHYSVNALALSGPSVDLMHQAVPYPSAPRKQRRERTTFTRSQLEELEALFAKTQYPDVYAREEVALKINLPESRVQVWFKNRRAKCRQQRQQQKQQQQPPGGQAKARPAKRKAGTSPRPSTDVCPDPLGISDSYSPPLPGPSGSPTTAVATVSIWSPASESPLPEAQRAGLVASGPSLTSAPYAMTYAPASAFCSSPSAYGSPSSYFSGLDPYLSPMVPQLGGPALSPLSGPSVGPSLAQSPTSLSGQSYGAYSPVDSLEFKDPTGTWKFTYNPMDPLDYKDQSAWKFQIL
In short: as §1

[19] = molecular target: ETV1 (Homo sapiens, UniProt P50549 1-477); conditions: protein: recombinant; tags: N-terminal GST; dsDNA, one strand shown
Sequence of ETV1 (P50549 whole entry): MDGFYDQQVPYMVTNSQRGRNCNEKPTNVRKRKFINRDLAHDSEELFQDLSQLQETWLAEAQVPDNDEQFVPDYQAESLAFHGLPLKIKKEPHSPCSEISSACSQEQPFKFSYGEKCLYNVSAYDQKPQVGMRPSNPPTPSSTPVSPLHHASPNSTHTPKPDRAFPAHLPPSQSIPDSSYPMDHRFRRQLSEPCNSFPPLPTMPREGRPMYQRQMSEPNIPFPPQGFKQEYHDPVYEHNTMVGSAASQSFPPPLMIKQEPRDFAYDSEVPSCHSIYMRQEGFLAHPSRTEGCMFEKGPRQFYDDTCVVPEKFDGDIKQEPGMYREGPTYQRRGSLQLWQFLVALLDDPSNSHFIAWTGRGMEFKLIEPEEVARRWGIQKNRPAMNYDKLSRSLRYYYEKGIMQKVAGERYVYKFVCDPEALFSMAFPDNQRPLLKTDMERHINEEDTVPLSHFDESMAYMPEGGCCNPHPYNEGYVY
In short: as §1

TCTCTC
binding signal [1]: 1.37 fold enrichment (6-mer frequency, TF over GST control)
binding signal [2]: 1.27 fold enrichment (6-mer frequency, TF over GST control)
binding signal [3]: 1.36 fold enrichment (6-mer frequency, TF over GST control)
binding signal [4]: 1.22 fold enrichment (6-mer frequency, TF over GST control)
binding signal [5]: 1.35 fold enrichment (6-mer frequency, TF over GST control)
binding signal [6]: 1.36 fold enrichment (6-mer frequency, TF over GST control)
binding signal [7]: 1.39 fold enrichment (6-mer frequency, TF over GST control)
binding signal [8]: 1.31 fold enrichment (6-mer frequency, TF over GST control)
binding signal [9]: 1.36 fold enrichment (6-mer frequency, TF over GST control)
binding signal [10]: 1.21 fold enrichment (6-mer frequency, TF over GST control)
binding signal [11]: 1.27 fold enrichment (6-mer frequency, TF over GST control)
binding signal [12]: 1.59 fold enrichment (6-mer frequency, TF over GST control)
binding signal [13]: 1.36 fold enrichment (6-mer frequency, TF over GST control)
binding signal [14]: 1.44 fold enrichment (6-mer frequency, TF over GST control)
binding signal [15]: 1.38 fold enrichment (6-mer frequency, TF over GST control)
binding signal [16]: 1.34 fold enrichment (6-mer frequency, TF over GST control)
binding signal [17]: 1.39 fold enrichment (6-mer frequency, TF over GST control)
binding signal [18]: 1.35 fold enrichment (6-mer frequency, TF over GST control)
binding signal [19]: 1.3 fold enrichment (6-mer frequency, TF over GST control)
